Laboratory results published in PubChem BioAssay AID2283127 (EPA ToxCast).
Results filed as inconclusive are left out. Active and inactive are the calls of the source. How the source made its calls: active means hit-call score of the fitted dose curve at least 0.9, where 1 is the maximum; inconclusive means response in the unintended direction; inactive means score below 0.9.

molecular target: human AKT serine/threonine Kinase 3 (AKT3), AKT3 (gene 10000) (UniProt Q9Y243); experiment: NVS_ENZ_hAKT3: NovaScreen (NVS) Enzymatic Assay for human AKT serine/threonine Kinase 3 (AKT3)
Protocol: NVS_ENZ_hAKT3 is a biochemical, single-readout assay that uses extracted gene-proteins in a cell-free assay. Measurements were taken 1 hour after chemical dosing in a 384-well plate.NVS_ENZ_hAKT3 is one of one assay component(s) measured or calculated from the NVS_ENZ_hAKT3 assay. It is designed to make measurements of enzyme activity, a form of enzyme reporter, as detected with fluorescence intensity signals by Fluorescence and electrophoretic mobility shift technology.Data from the assay component NVS_ENZ_hAKT3 was analyzed into 1 assay endpoint. This assay endpoint, NVS_ENZ_hAKT3, was analyzed in the positive analysis fitting direction relative to DMSO as the negative control and baseline of activity. Using a type of enzyme reporter, loss-of-signal activity can be used to understand changes in the enzymatic activity as they relate to the gene AKT3. Furthermore, this assay endpoint can be referred to as a primary readout, because this assay has produced multiple assay endpoints where this one serves a enzymatic activity function. To generalize the intended target to other relatable targets, this assay endpoint is annotated to the kinase intended target family, where the subfamily is serine/threonine kinase. […]

Sequence of human AKT serine/threonine Kinase 3 (AKT3), AKT3 (gene 10000) (Q9Y243 whole entry, looked up): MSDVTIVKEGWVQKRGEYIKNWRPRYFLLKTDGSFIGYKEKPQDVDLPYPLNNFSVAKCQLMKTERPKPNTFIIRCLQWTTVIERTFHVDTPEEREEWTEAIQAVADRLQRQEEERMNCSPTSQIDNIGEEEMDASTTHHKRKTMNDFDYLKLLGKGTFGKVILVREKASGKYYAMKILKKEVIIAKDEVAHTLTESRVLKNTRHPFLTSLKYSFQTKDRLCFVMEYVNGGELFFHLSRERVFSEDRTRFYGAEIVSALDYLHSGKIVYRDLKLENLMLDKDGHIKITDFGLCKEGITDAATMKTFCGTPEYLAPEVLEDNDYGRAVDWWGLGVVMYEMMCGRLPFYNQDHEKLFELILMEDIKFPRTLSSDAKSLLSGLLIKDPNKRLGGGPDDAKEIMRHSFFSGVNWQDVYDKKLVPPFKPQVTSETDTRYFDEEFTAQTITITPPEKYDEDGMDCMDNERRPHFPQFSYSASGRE

SMILES	outcome	AC50
CN(C)C(=S)SSC(=S)N(C)C	inactive	–
S=C([S-])NCCNC(=S)[S-].[Mn+2]	–	25 µM (active)
